In the supplement of paper PMC3334620:
The full ranking holds about 33,000 sequences; the median of “E-score (-0.5 to 0.5)” is about -0.054, and the highest 2% start at about 0.39. The sample as a whole holds a higher share of the highest values than the screen did.

These sequences were tested against Ylr278c (UniProt Q05854) (assay: PBM E-score (8-mer binding enrichment) (E-score (-0.5 to 0.5)); higher = stronger / more preferred TF binding). Conditions: protein concentration: 200 nM; construct: GST-DNA-binding domain.
Summary of the method: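 Yeast transcription factors, full-length or as DNA-binding domains, were expressed with a GST tag using PURExpress in vitro transcription/translation. At about 100-200 nM they were applied to universal all-10-mer Agilent arrays, double-stranded by primer extension on fresh or once-stripped slides. Fluorescent anti-GST detected bound protein, and masliner normalised the scans. E-scores for ungapped eight-base words, pooled with reverse complements, came from the Universal PBM Analysis Suite.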

UniProt Q05854, sequence (Q05854 whole entry, the tested form may be a part): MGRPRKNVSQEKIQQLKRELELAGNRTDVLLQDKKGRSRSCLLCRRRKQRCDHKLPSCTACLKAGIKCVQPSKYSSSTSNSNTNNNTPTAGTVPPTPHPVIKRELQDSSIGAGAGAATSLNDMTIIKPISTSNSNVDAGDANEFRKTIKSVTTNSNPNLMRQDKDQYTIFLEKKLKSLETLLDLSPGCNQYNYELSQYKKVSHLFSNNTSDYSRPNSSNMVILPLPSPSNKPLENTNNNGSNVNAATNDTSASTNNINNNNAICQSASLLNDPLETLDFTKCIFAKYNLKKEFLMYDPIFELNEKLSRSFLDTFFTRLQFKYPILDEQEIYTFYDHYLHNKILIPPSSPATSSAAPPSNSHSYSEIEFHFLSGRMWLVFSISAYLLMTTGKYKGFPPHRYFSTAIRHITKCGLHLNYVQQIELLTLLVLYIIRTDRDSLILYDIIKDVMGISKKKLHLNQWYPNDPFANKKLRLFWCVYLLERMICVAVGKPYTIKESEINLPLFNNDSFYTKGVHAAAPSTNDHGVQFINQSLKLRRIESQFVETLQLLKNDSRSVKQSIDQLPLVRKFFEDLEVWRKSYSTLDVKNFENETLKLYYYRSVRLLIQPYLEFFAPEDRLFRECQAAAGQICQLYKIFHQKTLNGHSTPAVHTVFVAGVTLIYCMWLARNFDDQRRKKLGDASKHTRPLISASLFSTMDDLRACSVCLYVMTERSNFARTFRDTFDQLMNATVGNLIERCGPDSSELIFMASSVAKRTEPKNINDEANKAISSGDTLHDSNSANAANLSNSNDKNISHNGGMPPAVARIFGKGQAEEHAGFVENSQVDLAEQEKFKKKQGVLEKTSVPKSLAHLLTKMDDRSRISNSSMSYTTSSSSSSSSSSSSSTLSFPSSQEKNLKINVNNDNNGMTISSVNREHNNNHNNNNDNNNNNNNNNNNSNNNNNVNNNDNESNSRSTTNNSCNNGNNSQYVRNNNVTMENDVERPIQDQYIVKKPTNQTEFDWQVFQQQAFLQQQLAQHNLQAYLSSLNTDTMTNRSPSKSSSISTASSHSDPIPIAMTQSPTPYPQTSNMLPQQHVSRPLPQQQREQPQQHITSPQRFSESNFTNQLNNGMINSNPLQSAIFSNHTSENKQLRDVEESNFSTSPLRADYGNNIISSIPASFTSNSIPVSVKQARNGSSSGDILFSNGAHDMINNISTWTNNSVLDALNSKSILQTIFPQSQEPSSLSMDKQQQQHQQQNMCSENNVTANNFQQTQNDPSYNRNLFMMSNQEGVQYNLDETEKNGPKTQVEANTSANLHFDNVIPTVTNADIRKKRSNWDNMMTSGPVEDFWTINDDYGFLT

Compared with GAGCTGGA, TAAGGACA is lower in “PBM E-score” value: 0.0426 for the first, -0.156 for the second.

Going from CTATCTGA to GGTTCGAA, the “PBM E-score” value rises from -0.328 to 0.0257.

First: AGTTCGGG
Second: CGTTCGGC
The “PBM E-score” value of the first is higher: 0.281 for the first, 0.235 for the second.

First: GGTTCGCA
Second: CGTTCGTA
The “PBM E-score” value of the first is higher: 0.0401 for the first, 0.0114 for the second.

Compared with GGTTCGGA, CGTTCGGA is lower in “PBM E-score” value: 0.42 for the first, 0.41 for the second.

Compared with AGTTCGGC, AGTTCGGA is higher in “PBM E-score” value: 0.185 for the first, 0.391 for the second.

First: AAGAGACT
Second: AAATCTGA
The “PBM E-score” value of the first is lower: -0.101 for the first, -0.0879 for the second.

Compared with TAGTACGA, GGGAGTAC is higher in “PBM E-score” value: -0.0816 for the first, 0.0396 for the second.

Going from AGGAGTAC to CGGAGTAG, the “PBM E-score” value rises from -0.136 to 0.465.

Going from CGGAGTAA to GGGAGTAA, the “PBM E-score” value falls from 0.468 to 0.0663.

Going from CCGAGTAG to AGGAGTAG, the “PBM E-score” value falls from 0.197 to -0.00627.

Going from AGGAGTAA to CGGAGTAC, the “PBM E-score” value rises from 0.0423 to 0.462.

First: GAACAGAA
Second: ACTTCAAC
The “PBM E-score” value of the first is lower: -0.0459 for the first, -0.0372 for the second.

First: GAGTGAGC
Second: AATAGATT
The “PBM E-score” value of the first is lower: -0.125 for the first, -0.0366 for the second.

Compared with AAGGGCTA, CCAGATGG is higher in “PBM E-score” value: -0.124 for the first, -0.0985 for the second.

First: GTATGGCA
Second: GAGCCGGC
The “PBM E-score” value of the first is lower: -0.204 for the first, 0.325 for the second.

First: AAGCCGGC
Second: AAGCCGGT
The “PBM E-score” value of the first is higher: 0.372 for the first, 0.333 for the second.

Compared with TAGCCGAA, CAGCCGGG is higher in “PBM E-score” value: 0.141 for the first, 0.166 for the second.

Compared with AAGCCGGA, TAGCCGCA is lower in “PBM E-score” value: 0.417 for the first, 0.041 for the second.

Compared with CAGCCGGC, GAGCCGGA is higher in “PBM E-score” value: 0.296 for the first, 0.407 for the second.

Going from CAGCCGGA to TAGCCGGA, the “PBM E-score” value falls from 0.434 to 0.42.

Going from GAGCCGCA to AGCCGCAT, the “PBM E-score” value rises from 0.0873 to 0.105.

Going from CCCCGTGC to AAACCCTC, the “PBM E-score” value falls from 0.295 to -0.0128.

Compared with CAGAGGAC, CCGGGAAG is higher in “PBM E-score” value: -0.187 for the first, 0.334 for the second.

First: CAGTGATC
Second: CTCGACCA
The “PBM E-score” value of the first is higher: -0.0716 for the first, -0.232 for the second.

First: CGCATAAC
Second: ATAGCGAA
The “PBM E-score” value of the first is higher: -0.0515 for the first, -0.144 for the second.

First: ATACACAT
Second: GTGCGGAA
The “PBM E-score” value of the first is lower: -0.212 for the first, 0.265 for the second.

Compared with GTACGGAA, TTCCGGAA is higher in “PBM E-score” value: 0.31 for the first, 0.467 for the second.

First: ATCCGTAA
Second: ATCAGGAT
The “PBM E-score” value of the first is higher: 0.155 for the first, -0.018 for the second.

Going from ATCCGCAT to ATGCGGAA, the “PBM E-score” value rises from 0.263 to 0.383.

Going from TTCAGGAA to TTACGGAA, the “PBM E-score” value rises from -0.0794 to 0.283.

Going from ATCCGGAT to GTCCGGAA, the “PBM E-score” value falls from 0.452 to 0.44.

Compared with ATCCGGAA, AATTGCAC is lower in “PBM E-score” value: 0.432 for the first, -0.054 for the second.

Compared with CATCGCAA, GGTTTCAC is higher in “PBM E-score” value: -0.28 for the first, 0.0826 for the second.

Going from TACGCATA to GTCAGGAC, the “PBM E-score” value falls from -0.0249 to -0.266.

Going from CTGCGGAC to ATCCGTAC, the “PBM E-score” value falls from 0.221 to 0.112.

First: ATCAGGAG
Second: ATCCGGAG
The “PBM E-score” value of the first is lower: -0.02 for the first, 0.486 for the second.

Compared with ATACGGAC, ATCCGTAG is lower in “PBM E-score” value: 0.242 for the first, 0.134 for the second.

First: GTACGGAC
Second: CTCCGGAC
The “PBM E-score” value of the first is lower: 0.249 for the first, 0.477 for the second.

Going from GTCCGGAC to ATCCGGAC, the “PBM E-score” value falls from 0.455 to 0.424.

Going from CTCAGGAC to ATGCAGAA, the “PBM E-score” value falls from -0.159 to -0.16.

Compared with AGAGATTG, AGCTGGTG is higher in “PBM E-score” value: -0.112 for the first, -0.109 for the second.

Going from AATTTGGC to ACCCTTCG, the “PBM E-score” value rises from -0.131 to 0.0769.

Compared with ATGCGATA, GTACCAGA is lower in “PBM E-score” value: -0.0857 for the first, -0.28 for the second.

Compared with ATGCTACG, TAGTAGCA is higher in “PBM E-score” value: -0.0841 for the first, -0.0836 for the second.

First: CGAGGTCC
Second: CTGCGGAA
The “PBM E-score” value of the first is higher: 0.333 for the first, 0.214 for the second.

First: CTCCGGAG
Second: CTCAGGAG
The “PBM E-score” value of the first is higher: 0.481 for the first, -0.171 for the second.

Going from CTCCGGAA to ATGCGGAG, the “PBM E-score” value falls from 0.479 to 0.385.

Going from CTCAGGAA to CTAACAAC, the “PBM E-score” value falls from -0.0459 to -0.0734.

First: CCGCTGCA
Second: CATGCTCA
The “PBM E-score” value of the first is higher: 0.0719 for the first, -0.115 for the second.

Going from ATCCGTCC to CTCCGTAC, the “PBM E-score” value rises from 0.18 to 0.358.

First: CCCCGTCC
Second: GTCCGTCA
The “PBM E-score” value of the first is lower: 0.252 for the first, 0.289 for the second.

Going from ATCCGTCA to CTCCGTCA, the “PBM E-score” value rises from 0.159 to 0.421.

Compared with CTCCGTAA, CTCCGTCC is higher in “PBM E-score” value: 0.41 for the first, 0.449 for the second.

Compared with GTCCGTAA, CGAATCCA is lower in “PBM E-score” value: 0.331 for the first, -0.0549 for the second.

Going from ACATTGGT to AATATCTC, the “PBM E-score” value rises from -0.1 to 0.0682.

First: ACTGACAG
Second: AGTGGGAT
The “PBM E-score” value of the first is lower: -0.0502 for the first, -0.00431 for the second.

Compared with CCTCCGCC, CATCCGCG is lower in “PBM E-score” value: 0.413 for the first, 0.197 for the second.

Going from ACTCCGCG to CATCCGCC, the “PBM E-score” value falls from 0.462 to 0.309.

First: ACTCCACG
Second: CCTCCGCG
The “PBM E-score” value of the first is lower: 0.0682 for the first, 0.416 for the second.

Compared with CCGCCTCC, AATCCGCG is higher in “PBM E-score” value: 0.283 for the first, 0.323 for the second.

Compared with CCTCCGCA, CGGTCAGA is lower in “PBM E-score” value: 0.359 for the first, 0.0192 for the second.

First: ATCGCCAT
Second: CGCGTCCA
The “PBM E-score” value of the first is lower: -0.0309 for the first, 0.0142 for the second.

First: AAGTGCCT
Second: AAAGCAGC
The “PBM E-score” value of the first is lower: -0.328 for the first, -0.0496 for the second.

First: CTATGCAG
Second: AGGGGTGC
The “PBM E-score” value of the first is lower: -0.166 for the first, -0.114 for the second.

Compared with AGAGTCGC, GGTATCGA is higher in “PBM E-score” value: -0.14 for the first, -0.0372 for the second.

First: CGATCGGC
Second: CGATCGGA
The “PBM E-score” value of the first is lower: 0.282 for the first, 0.44 for the second.

Compared with GGATCGCA, AGATCGGA is higher in “PBM E-score” value: -0.0558 for the first, 0.43 for the second.

Compared with GGATCGGA, AGATCGGG is lower in “PBM E-score” value: 0.438 for the first, 0.222 for the second.

Compared with CGATCGTA, AGATCGGC is higher in “PBM E-score” value: 0.00037 for the first, 0.224 for the second.

First: GGATCGAA
Second: ACTCAACT
The “PBM E-score” value of the first is lower: 0.0293 for the first, 0.0546 for the second.

First: GAGCATTA
Second: TATTGAAA
The “PBM E-score” value of the first is lower: -0.111 for the first, 0.0175 for the second.

Compared with GGTTAGAA, TAGCTAGA is lower in “PBM E-score” value: -0.15 for the first, -0.285 for the second.

Compared with GAAACTCC, AAAACTCC is lower in “PBM E-score” value: 0.399 for the first, 0.386 for the second.

Compared with CAAACTCC, GAAACTCA is lower in “PBM E-score” value: 0.434 for the first, -0.0472 for the second.

Going from CAAACTCA to GAAACTTC, the “PBM E-score” value rises from -0.0703 to 0.0593.

Going from GCTAAGAA to CCGGACGC, the “PBM E-score” value rises from -0.0627 to 0.364.

Going from ACGGACGA to CCGGACGG, the “PBM E-score” value rises from 0.177 to 0.396.

Compared with ACGGACGG, CCGGACGA is higher in “PBM E-score” value: 0.209 for the first, 0.406 for the second.

First: TCGGACGA
Second: CGTGCATC
The “PBM E-score” value of the first is higher: 0.271 for the first, -0.152 for the second.

First: CGCTTTCC
Second: ATTTCGTA
The “PBM E-score” value of the first is higher: 0.143 for the first, -0.062 for the second.

First: CTCGATGA
Second: AATGGGCC
The “PBM E-score” value of the first is lower: -0.12 for the first, 0.0902 for the second.

First: CAGAGGAG
Second: GGCTAGAA
The “PBM E-score” value of the first is lower: -0.243 for the first, 0.0303 for the second.

First: AGGCATTA
Second: CGGCATTA
The “PBM E-score” value of the first is lower: -0.134 for the first, 0.405 for the second.

Compared with GGGCATTA, ATGTCGGC is higher in “PBM E-score” value: -0.0729 for the first, 0.0736 for the second.

Going from CTGTCGAA to GTGTCGGA, the “PBM E-score” value rises from -0.289 to 0.417.

With ATGTCGGA the “PBM E-score” value was 0.397.
